Among the data in PubChem BioAssay (NCATS) are activity change % (negative = inhibition) values, retold here.

Structures are written as SMILES. Values joined by “and” are separate entries in the source; they are usually repeats but may differ in a detail not shown here. Equal values may be shown once. Records with an inconclusive call do not appear. Active and inactive are the calls of the source. The call rests on the fitted dose curve; in most records, active means well fitted inhibition curve with a large enough effect in the signal ratio, with a control signal flat (not every such curve was filed as active); inconclusive means small, poorly fitted or top-dose-only effect, or effect the other way, or a change in a side signal; inactive means flat fitted curve, though single readings scatter; the % refers to the signal ratio.
On the % scale 0 is the no-effect control and ±100 the full control effect.

For the experiment, the target named is Thyroid hormone receptor beta (Homo sapiens) (UniProt P10828). In words: qHTS assay for small molecule antagonists of thyroid hormone receptor beta signaling (AID 588547).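 Further: cells stimulated with 0.4 nM T3 agonist during compound exposure; series mostly up to about 77 µM.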 The conditions noted are these: TR-UAS-bla HEK293, beta-lactamase ratio, antagonist mode, 18 h. The text has this: NIH Chemical Genomics Center [NCGC] U.S. Environmental Protection Agency [EPA] National Institutes of Environmental Health Sciences [NIEHS] National Toxicology Program [NTP] NCGC Assay Overview Thyroid hormone receptor (TR) belongs to nuclear hormone receptor superfamily. There are two subtypes for TR: TR-alpha and TR-beta. TR-beta plays a major role in regulating plasma cholesterol levels and it mediates the biological activities of thyroid hormone. Screening environmental chemicals on TR-beta signaling will provide important information for the mechanism of compound action.
Thyroid hormone receptor beta (Homo sapiens), sequence (P10828 whole entry, looked up): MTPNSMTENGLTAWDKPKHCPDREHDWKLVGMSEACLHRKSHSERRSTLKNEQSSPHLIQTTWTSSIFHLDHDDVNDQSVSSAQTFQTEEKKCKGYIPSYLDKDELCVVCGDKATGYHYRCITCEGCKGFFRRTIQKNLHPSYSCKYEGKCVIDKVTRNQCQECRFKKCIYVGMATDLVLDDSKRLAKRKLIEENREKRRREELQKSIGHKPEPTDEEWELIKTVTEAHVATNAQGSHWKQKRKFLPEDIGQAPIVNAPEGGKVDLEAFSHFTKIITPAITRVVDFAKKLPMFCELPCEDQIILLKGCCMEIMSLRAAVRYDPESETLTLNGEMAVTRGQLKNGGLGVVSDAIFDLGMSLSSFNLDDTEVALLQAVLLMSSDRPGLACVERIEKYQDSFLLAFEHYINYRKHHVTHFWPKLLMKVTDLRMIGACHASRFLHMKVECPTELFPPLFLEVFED
NCGC Assay Protocol Summary Using a beta-lactamase reporter-gene under control of the TR response element, a cell-based assay [GeneBLAzer TR-UAS-bla-GripTite assay developed by Invitrogen] was used to measure TR-beta signaling in antagonist mode. TR-UAS-bla-GripTite HEK 293 cells were used with assay medium containing 2% charcoal/dextran FBS, 0.1 mM NEAA and 1 mM sodium pyruvate. The assay was performed in clear bottom black Greiner 1536-well plates. Library compounds were measured for their ability to inhibit the reporter gene activity. Compounds were screened in a titration series in 1536-well format. The fluorescence intensity (405 nm excitation, 460/530 nm emission) was measured using an EnVision plate reader. […] Concentration-response titration points for each compound were fitted to the Hill equation yielding concentrations of half-maximal inhibition (IC50) and maximal response (efficacy) values. qHTS protocol for TR-beta beta-lactamase assay in antagonist mode [Step] [Parameter] [Value] [Description] 1. Reagent; 5 uL; 2500 cells/well 2. Incubation; 37 C for 4 hrs 3. Compounds; 23 nL; 0.59 nM to 92 uM 4. Controls (DMSO); 23 nL 5. Agonist (Stimulator); 1uL; T3 at 0.4nM (final) concentrations 6. Incubation; 37 C for 18 hrs 7. Detection reagent; 1 uL of CCF4-dye 8. Incubation; RT for 2 hrs 9. Detection; Fluorescence; Envision plate reader
In general terms: qHTS replaces the single test concentration by a dilution series.
`C[Si](C)(C)O[Si](C)(C)C`: the activity change % (negative = inhibition) was 22.8% (inactive).
For `Oc1ccc(/C=C/c2cc(O)cc(O)c2)cc1`, the activity change % (negative = inhibition) was 0.49% (inactive) and -24.4% (inactive).
The same measure for `OC[C@H]1O[C@@](CO)(O[C@H]2O[C@H](CO)[C@@H](O)[C@H](O)[C@H]2O)[C@@H](O)[C@@H]1O`: -5.25% (inactive).
In the case of `OCC(O)CO`, the activity change % (negative = inhibition) was -5.42% (inactive) and 3.32% (inactive).
Take `CO/N=C(/C(=O)N[C@@H]1C(=O)N2C(C(=O)O)=C(COC(N)=O)CS[C@H]12)c1ccco1`: the activity change % (negative = inhibition) is -0.0158% (inactive).
Take `CC(C)CCC[C@@H](C)[C@H]1CC[C@H]2[C@@H]3CC=C4C[C@@H](O)CC[C@]4(C)[C@H]3CC[C@]12C`: the activity change % (negative = inhibition) is -1.74% (inactive).
Under `C/C=C/C=C/C(=O)O` stands 1.05% (inactive).
As to `O=C(OCc1ccccc1)c1ccc(O)cc1`, the activity change % (negative = inhibition) was 27.2% (inactive).
With `CCCCO`, the activity change % (negative = inhibition) is 5.68% (inactive) and 1.89% (inactive).
As to `OB(O)O`, the activity change % (negative = inhibition) was 3.84% (inactive) and -13.5% (inactive).
In the case of `CCCCC(CC)COS(=O)(=O)O` (stereo not drawn), the activity change % (negative = inhibition) was 9.71% (inactive).
The same measure for `CC1=CC(=O)NS(=O)(=O)O1`: 2.81% (inactive); for `OCc1ccccc1`: -15.9% (inactive).
The same measure for `CN(CCO)CC(O)Cn1cnc2c1c(=O)n(C)c(=O)n2C` (stereo not drawn) (tested in a mixture with another compound): 12.1% (inactive).
As for `OC[C@H]1O[C@@H]2O[C@H]3[C@H](O)[C@@H](O)[C@@H](O[C@H]4[C@H](O)[C@@H](O)[C@@H](O[C@H]5[C@H](O)[C@@H](O)[C@@H](O[C@H]6[C@H](O)[C@@H](O)[C@@H](O[C@H]7[C@H](O)[C@@H](O)[C@@H](O[C@H]1[C@H](O)[C@H]2O)O[C@@H]7CO)O[C@@H]6CO)O[C@@H]5CO)O[C@@H]4CO)O[C@@H]3CO`, the activity change % (negative = inhibition) is 12.7% (inactive) and -5.44% (inactive).
As for `c1ccc2ccccc2c1`, the activity change % (negative = inhibition) is 2.25% (inactive) and -17.5% (inactive).
The same measure for `COC(=O)c1ccccc1O`: -3.85% (inactive); for `O=P(O)(O)O`: -9.56% (inactive).
The same measure for `Cc1ccc(S(=O)(=O)NCl)cc1`: 3.3% (inactive); for `NCCO/C=C/[C@H](N)C(=O)O`: 19.7% (inactive); for `Nc1ncnc2c1ncn2[C@H]1CC[C@@H](CO)O1`: -11% (inactive) and 4.8% (inactive).
For `[O-][N+](=Nc1ccccc1)c1ccccc1`, the activity change % (negative = inhibition) was 7.57% (inactive).
In the case of `ClC(Cl)Cl`, the activity change % (negative = inhibition) was -7.48% (inactive).
Under `NC(N)=O` stands -11.3% (inactive); under `CC[C@H]1OC(=O)[C@H](C)[C@@H](O[C@H]2C[C@@](C)(OC)[C@@H](O)[C@H](C)O2)[C@H](C)[C@@H](O[C@@H]2O[C@H](C)C[C@H](N(C)C)[C@H]2O)[C@](C)(O)C[C@@H](C)CN(C)[C@H](C)[C@@H](O)[C@]1(C)O`, -2.15% (inactive).
The same measure for `Cc1ccc(S(=O)(=O)O)cc1C`: -0.818% (inactive); for `O=c1n(CC2CO2)c(=O)n(CC2CO2)c(=O)n1CC1CO1` (stereo not drawn): -18.3% (inactive) and -20.3% (inactive); for `C[C@H](CCC(=O)O)[C@H]1CC[C@H]2[C@@H]3[C@H](O)C[C@@H]4C[C@H](O)CC[C@]4(C)[C@H]3C[C@H](O)[C@]12C`: 5.64% (inactive).
Under `O.O.O.O.O.O.O.O=S(=O)([O-])[O-].[Co+2]` stands 12.3% (inactive).
Turning to `CO`, the activity change % (negative = inhibition) was 0.348% (inactive).
The same measure for `CCCCCCCCCCCCCCCCCC(=O)OC[C@@H](O)[C@H]1OC[C@H](O)[C@H]1O`: 11.4% (inactive); for `Nc1nccs1`: 8.98% (inactive); for `CC1=CCC2CC1C2(C)C` (stereo not drawn): 6.5% (inactive).
On to `CO[C@@H]1[C@H](OC(=O)/C=C/C=C/C=C/C=C/C(=O)O)CC[C@]2(CO2)[C@H]1[C@@]1(C)O[C@@H]1CC=C(C)C`, for which the activity change % (negative = inhibition) was 15% (inactive).
The same measure for `CC(C)O`: -11% (inactive).
The same measure for `Cc1ncc[nH]1`: -11.5% (inactive); for `OCl`: -3.27% (inactive); for `Oc1cccc(O)c1O`: -26.7% (inactive).
